# Results reported in article PMC7862700, “An all-to-all approach to the identification of sequence-specific readers for epigenetic DNA modifications on cytosine”.
# Columns and labels:
# Test in all cases: DAPPL (digital affinity profiling via proximity ligation, sequencing); 10 mM Tris-HCl pH 7.5, 50 mM NaCl, 1 mM DTT, 4% glycerol, room temperature, 30 min; GST-TFs on glutathione beads, 16-mer random dsDNA library, 0.1% formaldehyde crosslink after washing; high values mean tight binding
# FEV = target: T1, FEV (Homo sapiens, UniProt Q99581 1-238); conditions: protein: recombinant; tags: N-terminal GST; dsDNA, one strand shown
# T1 sequence: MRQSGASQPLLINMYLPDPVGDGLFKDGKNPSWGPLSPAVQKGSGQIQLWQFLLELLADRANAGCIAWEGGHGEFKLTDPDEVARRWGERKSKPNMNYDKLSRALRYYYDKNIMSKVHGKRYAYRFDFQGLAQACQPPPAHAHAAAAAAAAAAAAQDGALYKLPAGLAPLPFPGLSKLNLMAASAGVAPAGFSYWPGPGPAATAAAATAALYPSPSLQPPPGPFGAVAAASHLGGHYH
# Summary of the method: (§1)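 Human transcription factors fused to GST were expressed in yeast, captured on glutathione beads, given DNA barcodes and pooled with a GST-only negative control. Pools were incubated with 200 nmole of a 16-mer random double-stranded DNA library in Tris/NaCl/DTT/glycerol buffer at room temperature for 30 min. They were then washed, crosslinked with 0.1% formaldehyde, proximity-ligated (BsaI/T4 ligase, 1 h, 37 °C), PCR-amplified and sequenced on an Illumina NextSeq500. Binding signal is each 6-mer's read frequency for a factor divided by its frequency for the GST control.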
# ETV5 = ETV5 (Homo sapiens, UniProt P41161 1-510); conditions: protein: recombinant; tags: N-terminal GST; dsDNA, one strand shown
# Summary of the method: as §1
# HSF1 = HSF1 (Homo sapiens, UniProt Q00613 1-529); conditions: protein: recombinant; tags: N-terminal GST; chain copies: 3; dsDNA, one strand shown
# Summary of the method: as §1
# SPIC = target: T2, SPIC (Homo sapiens, UniProt Q8N5J4 1-248); conditions: protein: recombinant; tags: N-terminal GST; dsDNA, one strand shown
# T2 sequence: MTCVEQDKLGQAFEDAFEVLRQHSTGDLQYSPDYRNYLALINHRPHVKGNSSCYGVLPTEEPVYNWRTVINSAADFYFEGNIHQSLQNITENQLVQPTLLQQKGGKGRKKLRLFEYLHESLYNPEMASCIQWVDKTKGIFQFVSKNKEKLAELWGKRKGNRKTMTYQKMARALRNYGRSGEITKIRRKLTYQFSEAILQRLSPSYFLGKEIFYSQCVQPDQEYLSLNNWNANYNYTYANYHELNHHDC
# Summary of the method: as §1
# ELF4 = ELF4 (Homo sapiens, UniProt Q99607 1-663); conditions: protein: recombinant; tags: N-terminal GST; dsDNA, one strand shown
# Summary of the method: as §1
# ELK4 = target: T3, ELK4 (Homo sapiens, UniProt P28324-2 1-405); conditions: protein: recombinant; tags: N-terminal GST; dsDNA, one strand shown
# T3 sequence: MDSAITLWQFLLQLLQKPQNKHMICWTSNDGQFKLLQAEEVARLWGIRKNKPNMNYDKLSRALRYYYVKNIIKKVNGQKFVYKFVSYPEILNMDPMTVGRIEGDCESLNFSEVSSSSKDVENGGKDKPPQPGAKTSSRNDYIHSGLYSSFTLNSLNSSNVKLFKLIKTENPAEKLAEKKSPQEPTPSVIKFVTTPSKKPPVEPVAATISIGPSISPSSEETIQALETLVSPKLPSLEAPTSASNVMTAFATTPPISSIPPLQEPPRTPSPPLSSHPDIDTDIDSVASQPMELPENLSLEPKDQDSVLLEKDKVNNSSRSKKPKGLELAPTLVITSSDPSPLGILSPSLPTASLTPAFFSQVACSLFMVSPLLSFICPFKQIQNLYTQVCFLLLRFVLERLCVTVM
# Summary of the method: as §1
# ETV2 = target: T4, ETV2 (Homo sapiens, UniProt O00321 1-342); conditions: protein: recombinant; tags: N-terminal GST; dsDNA, one strand shown
# T4 sequence: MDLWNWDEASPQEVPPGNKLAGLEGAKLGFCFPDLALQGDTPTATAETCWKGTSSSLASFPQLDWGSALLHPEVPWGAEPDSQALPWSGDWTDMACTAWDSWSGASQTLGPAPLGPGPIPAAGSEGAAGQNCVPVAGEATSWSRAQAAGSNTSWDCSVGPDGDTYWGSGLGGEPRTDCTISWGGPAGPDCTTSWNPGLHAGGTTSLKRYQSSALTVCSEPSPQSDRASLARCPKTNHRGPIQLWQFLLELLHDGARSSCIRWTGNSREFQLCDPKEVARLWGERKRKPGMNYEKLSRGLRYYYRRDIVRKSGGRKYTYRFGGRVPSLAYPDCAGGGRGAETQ
# Summary of the method: as §1
# ELF3 = target: T5, ELF3 (Homo sapiens, UniProt P78545 1-371); conditions: protein: recombinant; tags: N-terminal GST; dsDNA, one strand shown
# T5 sequence: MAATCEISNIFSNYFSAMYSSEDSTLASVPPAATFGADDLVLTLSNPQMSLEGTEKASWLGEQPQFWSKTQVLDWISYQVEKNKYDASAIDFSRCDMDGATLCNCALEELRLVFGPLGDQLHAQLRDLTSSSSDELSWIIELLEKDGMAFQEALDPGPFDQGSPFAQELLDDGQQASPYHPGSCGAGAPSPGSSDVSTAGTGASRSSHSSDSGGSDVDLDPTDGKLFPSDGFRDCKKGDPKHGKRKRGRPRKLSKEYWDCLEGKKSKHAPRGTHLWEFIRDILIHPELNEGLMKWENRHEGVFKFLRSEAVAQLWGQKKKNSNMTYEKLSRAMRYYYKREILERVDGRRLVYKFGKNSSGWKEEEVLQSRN
# Summary of the method: as §1
# CRX = CRX (Homo sapiens, UniProt O43186 1-299); conditions: protein: recombinant; tags: N-terminal GST; dsDNA, one strand shown
# Summary of the method: as §1
# ETV1 = ETV1 (Homo sapiens, UniProt P50549 1-477); conditions: protein: recombinant; tags: N-terminal GST; dsDNA, one strand shown
# Summary of the method: as §1
# Sequence of CRX (O43186 whole entry): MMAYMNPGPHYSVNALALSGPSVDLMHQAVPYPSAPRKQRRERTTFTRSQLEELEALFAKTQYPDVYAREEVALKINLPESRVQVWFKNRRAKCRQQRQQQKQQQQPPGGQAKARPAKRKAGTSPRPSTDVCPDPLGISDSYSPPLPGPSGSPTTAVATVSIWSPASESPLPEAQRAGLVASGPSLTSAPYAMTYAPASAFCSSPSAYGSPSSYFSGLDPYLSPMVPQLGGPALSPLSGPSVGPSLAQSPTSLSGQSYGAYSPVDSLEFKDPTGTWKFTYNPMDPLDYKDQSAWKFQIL
# Sequence of ELF4 (Q99607 whole entry): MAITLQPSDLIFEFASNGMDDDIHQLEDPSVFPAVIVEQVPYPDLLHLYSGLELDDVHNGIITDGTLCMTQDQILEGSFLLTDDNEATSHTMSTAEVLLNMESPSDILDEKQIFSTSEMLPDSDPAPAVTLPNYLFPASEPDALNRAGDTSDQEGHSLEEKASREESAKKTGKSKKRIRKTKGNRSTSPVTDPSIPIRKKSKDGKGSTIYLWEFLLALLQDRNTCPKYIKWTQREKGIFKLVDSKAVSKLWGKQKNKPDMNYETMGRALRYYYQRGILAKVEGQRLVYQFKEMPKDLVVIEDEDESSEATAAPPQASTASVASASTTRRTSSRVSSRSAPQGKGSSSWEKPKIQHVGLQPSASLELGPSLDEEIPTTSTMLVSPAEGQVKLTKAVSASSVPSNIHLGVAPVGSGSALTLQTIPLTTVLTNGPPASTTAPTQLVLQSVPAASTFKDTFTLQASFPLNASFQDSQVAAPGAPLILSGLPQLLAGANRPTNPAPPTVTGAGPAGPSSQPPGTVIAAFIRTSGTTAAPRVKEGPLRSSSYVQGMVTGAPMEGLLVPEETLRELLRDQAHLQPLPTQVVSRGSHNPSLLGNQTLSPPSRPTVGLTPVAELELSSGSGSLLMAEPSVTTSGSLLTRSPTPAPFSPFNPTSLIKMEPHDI
# Sequence of ETV1 (P50549 whole entry): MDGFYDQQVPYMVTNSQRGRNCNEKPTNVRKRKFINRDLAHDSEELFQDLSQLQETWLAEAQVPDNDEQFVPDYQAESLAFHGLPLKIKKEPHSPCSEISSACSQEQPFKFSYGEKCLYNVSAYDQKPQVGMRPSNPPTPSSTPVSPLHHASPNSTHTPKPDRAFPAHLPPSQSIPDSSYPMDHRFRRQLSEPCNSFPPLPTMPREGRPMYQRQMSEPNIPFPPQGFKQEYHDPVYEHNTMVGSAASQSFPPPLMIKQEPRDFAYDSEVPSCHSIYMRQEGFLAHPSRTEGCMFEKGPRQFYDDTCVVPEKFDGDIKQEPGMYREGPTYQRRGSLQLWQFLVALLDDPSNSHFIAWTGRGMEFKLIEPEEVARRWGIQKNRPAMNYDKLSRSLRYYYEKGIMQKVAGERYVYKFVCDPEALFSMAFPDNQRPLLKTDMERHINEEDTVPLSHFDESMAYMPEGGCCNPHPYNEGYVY
# Sequence of HSF1 (Q00613 whole entry): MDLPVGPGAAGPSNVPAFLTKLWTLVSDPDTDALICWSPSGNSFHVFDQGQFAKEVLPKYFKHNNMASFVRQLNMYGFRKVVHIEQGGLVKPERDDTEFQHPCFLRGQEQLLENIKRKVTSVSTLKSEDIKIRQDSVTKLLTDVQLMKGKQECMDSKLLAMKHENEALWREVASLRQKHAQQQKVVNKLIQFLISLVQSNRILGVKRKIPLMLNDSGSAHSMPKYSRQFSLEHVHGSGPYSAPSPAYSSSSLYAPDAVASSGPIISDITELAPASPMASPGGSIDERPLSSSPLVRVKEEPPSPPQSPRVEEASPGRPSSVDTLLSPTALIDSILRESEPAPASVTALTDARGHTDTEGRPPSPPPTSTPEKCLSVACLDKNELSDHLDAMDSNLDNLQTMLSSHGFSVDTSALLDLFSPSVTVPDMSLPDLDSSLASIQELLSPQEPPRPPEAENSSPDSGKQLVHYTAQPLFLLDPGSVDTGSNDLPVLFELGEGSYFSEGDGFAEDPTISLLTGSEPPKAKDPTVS
# Sequence of ETV5 (P41161 whole entry): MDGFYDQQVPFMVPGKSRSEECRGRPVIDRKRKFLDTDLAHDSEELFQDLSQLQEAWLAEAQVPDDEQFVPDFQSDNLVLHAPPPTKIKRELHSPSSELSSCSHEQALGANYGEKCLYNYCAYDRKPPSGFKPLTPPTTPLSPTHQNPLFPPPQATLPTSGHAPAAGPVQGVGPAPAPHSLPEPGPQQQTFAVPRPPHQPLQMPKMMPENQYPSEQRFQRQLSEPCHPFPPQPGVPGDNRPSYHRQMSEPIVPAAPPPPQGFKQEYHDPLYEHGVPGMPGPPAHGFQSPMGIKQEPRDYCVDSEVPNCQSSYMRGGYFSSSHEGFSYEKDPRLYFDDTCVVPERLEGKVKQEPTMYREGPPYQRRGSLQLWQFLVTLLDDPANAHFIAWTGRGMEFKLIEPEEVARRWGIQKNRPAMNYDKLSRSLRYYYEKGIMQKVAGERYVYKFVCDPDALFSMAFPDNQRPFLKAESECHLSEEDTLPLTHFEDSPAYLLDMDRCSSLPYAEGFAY
sequence,measurement,setting,value
CTTCAG,binding signal,FEV,"1.26 fold enrichment (6-mer frequency, TF over GST control)"
same,binding signal,ETV5,"1.21 fold enrichment (6-mer frequency, TF over GST control)"
same,binding signal,HSF1,"1.23 fold enrichment (6-mer frequency, TF over GST control)"
same,binding signal,SPIC,"1.26 fold enrichment (6-mer frequency, TF over GST control)"
same,binding signal,ELF4,"1.34 fold enrichment (6-mer frequency, TF over GST control)"
same,binding signal,ELK4,"1.41 fold enrichment (6-mer frequency, TF over GST control)"
same,binding signal,ETV2,"1.23 fold enrichment (6-mer frequency, TF over GST control)"
same,binding signal,ELF3,"1.39 fold enrichment (6-mer frequency, TF over GST control)"
same,binding signal,CRX,"1.16 fold enrichment (6-mer frequency, TF over GST control)"
same,binding signal,ETV1,"1.33 fold enrichment (6-mer frequency, TF over GST control)"
